Screening data as filed in PubChem.
aSyn UTR act = Activators working through SNCA 5'UTR binding (MLPCN). alpha-synuclein 5'UTR reporter, activators screen. activity score, % (tested at 7.5 µM), hits read low. 7.1% of 300,000 active. AID 1814; in the data active = activity score below about -60%
Large screens that a line does not name were inactive. The list is a sample of the results.

Cc1ccc(C(=O)Nc2nc(C)c(C(=O)N(C)C)s2)o1	aSyn UTR act -77
Cc1ccc2[nH]c(SCC(=O)N3CCOCC3)nc2c1C	aSyn UTR act -110
C/C(CC(=O)Nc1cc(C)ccn1)=N\NC(=O)c1cccc(C)c1O	aSyn UTR act -62.9
CC(C)N1CC(O)=C(c2nc3ccccc3c(=O)[nH]2)C1=N	aSyn UTR act -75.0
Cc1nonc1NC(=O)CSc1nc2c(C)cccc2cc1C#N	aSyn UTR act -98.5
COc1ccc(-c2ccc(NC(=O)c3ccc(Br)o3)cc2)nn1	aSyn UTR act -110
Cc1ccc(C(CC(=O)c2ccco2)SCCO)cc1 (configuration not stated)	aSyn UTR act -90
CN(C(=O)c1ccc(NC(=O)c2ccco2)cc1)c1ccccc1	aSyn UTR act -76
Cc1c(C(=O)Nc2ccccc2F)sc2nc3n(c(=O)c12)CCC3	aSyn UTR act -111
CSc1nc(O)c(N=Nc2ccc(F)cc2F)c(=O)[nH]1	aSyn UTR act -138
Cc1cc(NC(=O)c2cccc(Br)c2)n[nH]1	aSyn UTR act -141
Cc1ccnc(NC(=O)c2cccc3ccccc23)c1	aSyn UTR act -63.3
CC(C)(C)C(=O)NC(=S)Nc1sc2c(c1C#N)CCCCC2	aSyn UTR act -106
O=C(CSc1nccn1-c1ncc(C(F)(F)F)cc1Cl)c1ccc(Cl)cc1	aSyn UTR act -127
N#Cc1ccc(-c2ccc(Cl)cc2)nc1SCC(=O)c1cccc(Cl)c1	aSyn UTR act -81
O=C1CCCc2c1[nH]c1ccc(Cl)cc21	none
CCCc1nc(-c2ccc(-c3ccc(F)cc3)cc2)no1	aSyn UTR act -145
Cn1c(CO)cnc1SCC(=O)c1ccc(F)cc1	aSyn UTR act -65
FC(F)Oc1ccc(NC(=S)N2CCc3ccccc32)cc1	aSyn UTR act -133
Cc1cc(O)c(C2=Nc3ccccc3SC(c3ccc(Cl)cc3)C2)c(=O)o1 (configuration not stated)	aSyn UTR act -261
N/C(=N\OC(=O)COc1ccccc1)c1cccnc1	aSyn UTR act -113
CCSc1nc2ccccc2n1C(=O)/C=C\c1ccc(OC)c(OC)c1	aSyn UTR act -112
Cc1ccc(-n2nc3ccc(NC(=S)NC(=O)/C=C/c4ccco4)cc3n2)cc1	aSyn UTR act -96
N#Cc1c(NC(=O)CSc2ncn[nH]2)sc2c1CCCC2	none
NC(=O)c1ccc(NC(=O)C#Cc2ccccc2)cc1	aSyn UTR act -111.9
S=C(N/N=C/c1ccco1)NC1CC2CCC1C2 (configuration not stated)	aSyn UTR act -90
Cc1ccc(/C(N)=N/OC(=O)COc2ccccc2Cl)cc1	aSyn UTR act -95
Nc1ccccc1NC(=O)NC(=O)c1ccccc1	aSyn UTR act -169.3
S=c1[nH]c(-c2ccc(Cl)cc2)cs1	aSyn UTR act -75.8
CC(=O)c1sc(N/N=C/c2cccc([N+](=O)[O-])c2)nc1C	aSyn UTR act -170
O=C(Nc1ccc(C(=O)N2CCCC2)cc1)c1ccc2c(c1)OCO2	aSyn UTR act -68.6
CC1CC(C)CN(C(=O)c2cc3ccccc3o2)C1 (configuration not stated)	aSyn UTR act -70
Cc1[nH]c2ccccc2c1C(=O)CSc1ccccn1	aSyn UTR act -68
COc1cc(-c2nc(-c3ccc(Br)o3)no2)cc(OC)c1OC	aSyn UTR act -76
c1ccc(Cn2ccc(-c3cnc(-c4ccccc4)s3)n2)cc1	aSyn UTR act -105.6
CCn1c(-c2cccnc2Cl)nc2cc(Cl)c(Cl)cc21	aSyn UTR act -119
O=C(/C=C/c1cc2ccccc2o1)c1ccccc1O	aSyn UTR act -161
O=C(NC1=NCCS1)c1ccc(Cl)cc1	aSyn UTR act -180.5
N#C/C(=N\Nc1ccccc1)C(=N)N1CCCCC1	aSyn UTR act -78
O=C(Nc1nc(-c2ccccc2)ns1)c1cccs1	aSyn UTR act -272
Cc1ccc(C(=O)Nc2ccc3c(c2)OCO3)o1	aSyn UTR act -118
C[C@@H](C(=O)Nc1ccc2c(c1)OCCO2)n1nnc2ccccc2c1=O	aSyn UTR act -89
Cc1ccc(NC(=O)Nc2ncnc3nc[nH]c23)cc1	aSyn UTR act -106
O=C(/C=C/c1ccccc1)OCc1cncs1	aSyn UTR act -102.8
CC(=O)Nc1nc2ccc(-c3nc4ccccc4o3)cc2s1	aSyn UTR act -108
Cc1c(OCc2ccccc2)c(=O)ccn1Cc1ccccc1	aSyn UTR act -111
CCCCN(CCCC)C(=S)N/N=C/c1c(C)[nH]n(-c2ccccc2)c1=O	none
OC1(C(F)(F)F)CC(O)(C(F)(F)F)n2nc(-c3ccccc3)cc2N1 (configuration not stated)	aSyn UTR act -125.7
Cc1ccc2sc(NC(=O)C3CC3)nc2c1C	aSyn UTR act -73
CN(C)Cc1c(C(=O)Nc2ccccc2)[nH]c2ccccc12	aSyn UTR act -76.2
Cc1ccc(NC(=O)/C(Cl)=C\c2ccccc2)cc1	aSyn UTR act -105
Cc1ccc(-c2cc3nc(C)cc(NCc4ccco4)n3n2)cc1	aSyn UTR act -156.8
CCCCc1nc2cc(C(=O)NC(C)c3cnn(C)c3)ccc2o1 (configuration not stated)	aSyn UTR act -77
CSc1nc(N)nc(SCC(=O)OC(C)C)c1C#N	aSyn UTR act -82
COc1cccc(/C=N/Nc2snc(SC)c2C#N)c1O	aSyn UTR act -157
CSc1ccc(-c2nc(CSCC(=O)N3CCOCC3)c(C)o2)cc1	aSyn UTR act -77
CCS(=O)(=O)c1ccc2oc(Nc3ccccc3C)nc2c1	aSyn UTR act -122
CN(C)/C=C/C(=O)c1cnc(-c2ccc(Cl)cc2)s1	aSyn UTR act -90
CCN(CC)c1ccc2cc(C(N)=O)c(=N)oc2c1	aSyn UTR act -67
Cc1cc(C)c2nc(NCc3ccccc3O)sc2c1	aSyn UTR act -117.5
N#CC1=C2SC=C(c3ccc(Br)cc3)N2CCCC1=O	aSyn UTR act -257
Cc1cc(NC(=O)/C=C/c2ccccc2Cl)n(-c2nc3ccccc3[nH]2)n1	aSyn UTR act -111
COc1cccc(-c2cc(=O)c3cc(NC(=O)c4ccccc4)ccc3[nH]2)c1	none
CCOC(=O)C(NC(=O)Nc1ncccn1)(Oc1ccccc1)C(F)(F)F (configuration not stated)	aSyn UTR act -83
O=C(Nc1ccccc1Br)c1cc(=O)c2ccccc2o1	aSyn UTR act -183.7
O=C(c1ccco1)n1c(=S)nc2ccccn21	aSyn UTR act -172
Cc1ccc(NC(=O)c2cc(-c3ccccc3)nn2-c2ccccc2)cc1	aSyn UTR act -97.6
CCN(CC)CCCNc1oc(/C=C/c2ccccc2)nc1C#N	aSyn UTR act -64
O=C(COC(=O)c1ccccc1Nc1ccc(SC(F)F)cc1)NCc1ccco1	aSyn UTR act -90.8
O=C(CCc1nnc(CCc2c[nH]c3ccccc23)o1)NC1CCC1	aSyn UTR act -133.0
Cc1cc(/C=C2/C(=O)N(C)C(=S)N2C)c(C)n1C1CC1	aSyn UTR act -140
CC(C)NC(=S)N/N=C/c1ccc(N2CCOCC2)cc1	aSyn UTR act -87
O=C(Nc1ccc(F)cc1)c1ccc2snnc2c1	aSyn UTR act -92
CCOC(=O)CNC(=O)CSc1nnc(NC(=O)c2ccc(C)cc2)s1	none
CCc1ccc(-c2csc(NC(=O)COC(=O)CCc3nc4ccccc4s3)n2)cc1	aSyn UTR act -108.9
COc1ccc(/C=N/NC(=O)CCn2cnc(-c3ccccc3)c2-c2ccccc2)cc1	none
CC(Cc1ccccc1)C(=O)NCc1nc2ccccc2s1 (configuration not stated)	aSyn UTR act -75.3
COc1cccc(/C=N/NC(=O)CCn2nnc3ccccc32)c1	aSyn UTR act -120
